Measured values published in PubChem BioAssay.
For some of these results: Potency and affinity values are given separately. Activity calls are given as the source filed them.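 Rule for the calls, unless noted: active = earlier screen potentiator hit that boosts the TRPC4 ion channel at some dose, with a dose response; inactive = no potentiation, no dose response, or not a prior hit.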

Experiments:
[1] = tested on: TRPC4 beta (transient receptor potential cation channel C4), mouse; test: activators of mouse TRPC4 channel, confirmation, cell-based, Fluo4 calcium, HEK293 TRPC4beta/mu-opioid, duplicates, 10 µM (AID 2426;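 active = fluorescence ratio normalized to control raised more than 50% in primary screen plus both repeat runs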;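 for activation: percent rise of integrated ratio over buffer wells lacking compound which define 0%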); settings: Fluo4 calcium fluorescence, at 10 µM; hits give high values
[2] = tested on: transient receptor potential cation channel C4 beta (TRPC4), mouse; test: activators of mouse TRPC4 channel, confirmation, cell-based, second round, Fluo4, HEK293 TRPC4beta/mu-opioid, 1 µM (AID 2461;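 active = primary screen active and over 50% activation in each of two duplicate runs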); settings: Fluo4 calcium fluorescence, at 1 µM; hits give high values
[3] = tested on: TRPC4 (transient receptor potential cation channel C4 beta), mouse; test: positive allosteric modulators of mouse TRPC4, confirmation, cell-based, second round, Fluo-4, HEK293 TRPC4beta/mu-opioid, 1 µM (AID 2554;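 active = primary screen hit whose fluorescence ratio, in both repeats, exceeds the weak agonist control mean by 3 SD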); settings: DAMGO EC20, Fluo-4 calcium flux, at 1 µM; hits give high values
[4] = tested on: TRPC4 beta (transient receptor potential cation channel C4), mouse; test: positive allosteric modulators of mouse TRPC4, confirmation, cell-based, Fluo-4, HEK293 TRPC4beta/mu-opioid (AID 2555;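 active = primary screen hit whose calcium fluorescence ratio, in both repeats, exceeds the weak agonist control mean by 3 SD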); settings: DAMGO EC20, Fluo-4 calcium flux, at 10 µM; hits give high values
[5] = target: Short transient receptor potential channel 4 (Mus musculus) (UniProt Q9QUQ5); test: inhibitors of mouse TRPC4 channel, confirmation, cell-based, Fluo4, HEK293 TRPC4beta/mu-opioid (AID 2636;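 active = calcium signal cut by more than 3 SD below the full-agonist control yet still positive, in both repeats and the earlier primary screen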); settings: DAMGO, Fluo4 calcium flux, at 10 µM; hits give high values
[6] = target: Short transient receptor potential channel 4 (Mus musculus) (UniProt Q9QUQ5); test: inhibitors of mouse TRPC4 channel, confirmation, cell-based, second round, Fluo4, HEK293 TRPC4beta/mu-opioid, 1 µM (AID 2637;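 active = calcium signal ratio cut to more than 3 SD under the fully stimulated control mean yet still positive, in both repeats and the primary screen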;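 for inhibition: percent of integrated ratio relative to wells lacking test compound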); settings: Fluo4 calcium flux, DAMGO, at 1 µM; hits give high values
[7] = target: Short transient receptor potential channel 4 (Mus musculus) (UniProt Q9QUQ5); test: mouse TRPC4 channel activators, dose response, cell-based, HEK293 TRPC4/mu-opioid, Fluo-4 calcium (AID 434937;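 active = primary screen activator hit with a dose response curve and TRPC4 channel activation at any tested dose; inactive = no activation, no dose response, or not a primary hit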)
[8] = target: Short transient receptor potential channel 4 (Mus musculus) (UniProt Q9QUQ5); test: TRPC4 positive allosteric modulators, dose response, cell-based, HEK293 TRPC4/mu-opioid, Fluo-4 calcium, EC20 DAMGO (AID 434941);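 note: calcium entry triggered by an EC20 dose of DAMGO at the co-expressed mu-opioid receptor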
[9] = target: Short transient receptor potential channel 6 (Mus musculus) (UniProt Q61143); test: inhibition of mouse TRPC6 channel, confirmation, selectivity assay for TRPC4 inhibitor project, cell-based, HEK293, membrane potential dye, duplicate (AID 434948;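 active = active in primary screen and both duplicates, each dropping signal beyond three positive-control SD with fluorescence still positive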); settings: HEK293 TRPC6, membrane potential dye fluorescence, at 10 µM, stimulated with maximal-effect acetylcholine; hits give high values
[10] = target: Short transient receptor potential channel 6 (Mus musculus) (UniProt Q61143); test: activation of mouse TRPC6 channel, confirmation, selectivity assay for TRPC4 activator project, cell-based, HEK293, membrane potential dye, duplicate (AID 434950;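 active = membrane potential signal rise above negative control mean plus 3 SD in both duplicates, also active in the earlier TRPC4 screen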); settings: HEK293 TRPC6, membrane potential fluorescence, at 10 µM; hits give high values
[11] = target: Short transient receptor potential channel 6 (Mus musculus) (UniProt Q61143); test: TRPC6 potentiation by TRPC4 potentiator hits, confirmation, selectivity assay for TRPC4 potentiator project, HEK293 cells, membrane potential dye, duplicate (AID 434952;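 active = compound raising the membrane signal above positive-control mean plus 3 SD in both repeats, and a primary screen hit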); settings: HEK293 TRPC6, membrane potential dye fluorescence, at 10 µM, maximal acetylcholine added after compound; hits give high values
[12] = target: Short transient receptor potential channel 4 (Mus musculus) (UniProt Q9QUQ5); test: calcium flux activators in TRPC4/5HT1a cells, counter-screen for TRPC4 activator project, cell-based, second counter screen, HEK293 TRPC4/5HT1a, Fluo-4 (AID 434977;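 active = calcium signal rise above buffer-control mean plus 5 SD in both duplicates, and also a hit in the primary screen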); settings: Fluo-4 calcium flux, at 10 µM; hits give high values
[13] = calcium flux inhibitors in TRPC4/5HT1a cells, confirmation, counter-screen for TRPC4 inhibitor project, cell-based, second counter screen, HEK293 TRPC4/5HT1a, Fluo-4 (AID 434978;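 active = primary screen active whose calcium signal fell more than 3 SD beyond the full-serotonin control mean in both duplicate plates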;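 for outcome: serotonin given first at submaximal then at maximal dose after compound preincubation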); settings: Fluo-4 calcium flux, at 10 µM, serotonin added to trigger calcium flux; hits give high values
[14] = tested on: TRPC4 (mouse), co-expressed with 5HT1a in HEK293; test: calcium flux potentiators in TRPC4/5HT1a cells, confirmation, counter-screen for TRPC4 potentiator project, cell-based, second counter screen, HEK293 TRPC4/5HT1a, Fluo-4 (AID 434979;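 active = signal rise over 3 SD above mean of control wells given weak agonist, in both repeats and first screen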); settings: Fluo-4 calcium flux, at 10 µM, serotonin added at its EC20 dose; hits give high values
[15] = calcium flux activation in mu-opioid HEK293 cells, confirmation, counter-screen for TRPC4 activator project, cell-based, HEK293 mu-opioid receptor line (AID 449723;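 active = hit in primary screen, with calcium signal over 5 SD above buffer well mean in both duplicates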;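 note: counter screen cells carry the mu-opioid receptor alone and lack TRPC4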); settings: Fluo-4 calcium fluorescence, at 10 µM; hits give high values
[16] = calcium flux enhancement in mu-opioid HEK293 cells, confirmation, counter-screen for TRPC4 allosteric potentiator project, cell-based, HEK293 mu-opioid receptor line (AID 449724;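 active = calcium signal rise more than 3 SD above the low-dose agonist control mean, in both duplicate plates and the primary screen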); settings: Fluo-4 calcium flux, at 10 µM, compound added before EC20 DAMGO stimulus; hits give high values

Short transient receptor potential channel 6 (Mus musculus), sequence (Q61143 whole entry, looked up): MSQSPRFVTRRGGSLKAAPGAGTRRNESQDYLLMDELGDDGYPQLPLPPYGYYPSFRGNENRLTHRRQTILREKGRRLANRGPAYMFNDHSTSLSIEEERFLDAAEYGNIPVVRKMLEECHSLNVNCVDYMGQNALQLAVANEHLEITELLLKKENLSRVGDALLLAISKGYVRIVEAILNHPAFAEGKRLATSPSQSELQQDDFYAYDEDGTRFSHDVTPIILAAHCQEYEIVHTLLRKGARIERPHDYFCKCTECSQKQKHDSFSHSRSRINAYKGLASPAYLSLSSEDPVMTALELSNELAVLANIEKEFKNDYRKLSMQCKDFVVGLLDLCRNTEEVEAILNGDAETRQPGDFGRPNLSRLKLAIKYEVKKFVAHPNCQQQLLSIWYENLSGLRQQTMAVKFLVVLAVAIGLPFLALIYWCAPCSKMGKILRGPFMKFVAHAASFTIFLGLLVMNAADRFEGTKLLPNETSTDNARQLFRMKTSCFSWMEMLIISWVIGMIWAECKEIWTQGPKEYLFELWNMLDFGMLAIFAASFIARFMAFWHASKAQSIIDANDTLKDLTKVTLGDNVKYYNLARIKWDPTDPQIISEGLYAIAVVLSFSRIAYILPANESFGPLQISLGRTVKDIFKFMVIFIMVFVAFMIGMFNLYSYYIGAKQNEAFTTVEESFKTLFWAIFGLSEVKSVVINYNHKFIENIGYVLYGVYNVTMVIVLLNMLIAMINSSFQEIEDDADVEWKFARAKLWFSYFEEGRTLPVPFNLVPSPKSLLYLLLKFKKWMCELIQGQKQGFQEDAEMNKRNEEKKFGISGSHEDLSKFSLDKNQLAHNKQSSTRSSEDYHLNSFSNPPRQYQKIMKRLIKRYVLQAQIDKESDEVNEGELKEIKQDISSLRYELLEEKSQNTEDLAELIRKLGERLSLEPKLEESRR
Short transient receptor potential channel 4 (Mus musculus), sequence (Q9QUQ5 whole entry, looked up): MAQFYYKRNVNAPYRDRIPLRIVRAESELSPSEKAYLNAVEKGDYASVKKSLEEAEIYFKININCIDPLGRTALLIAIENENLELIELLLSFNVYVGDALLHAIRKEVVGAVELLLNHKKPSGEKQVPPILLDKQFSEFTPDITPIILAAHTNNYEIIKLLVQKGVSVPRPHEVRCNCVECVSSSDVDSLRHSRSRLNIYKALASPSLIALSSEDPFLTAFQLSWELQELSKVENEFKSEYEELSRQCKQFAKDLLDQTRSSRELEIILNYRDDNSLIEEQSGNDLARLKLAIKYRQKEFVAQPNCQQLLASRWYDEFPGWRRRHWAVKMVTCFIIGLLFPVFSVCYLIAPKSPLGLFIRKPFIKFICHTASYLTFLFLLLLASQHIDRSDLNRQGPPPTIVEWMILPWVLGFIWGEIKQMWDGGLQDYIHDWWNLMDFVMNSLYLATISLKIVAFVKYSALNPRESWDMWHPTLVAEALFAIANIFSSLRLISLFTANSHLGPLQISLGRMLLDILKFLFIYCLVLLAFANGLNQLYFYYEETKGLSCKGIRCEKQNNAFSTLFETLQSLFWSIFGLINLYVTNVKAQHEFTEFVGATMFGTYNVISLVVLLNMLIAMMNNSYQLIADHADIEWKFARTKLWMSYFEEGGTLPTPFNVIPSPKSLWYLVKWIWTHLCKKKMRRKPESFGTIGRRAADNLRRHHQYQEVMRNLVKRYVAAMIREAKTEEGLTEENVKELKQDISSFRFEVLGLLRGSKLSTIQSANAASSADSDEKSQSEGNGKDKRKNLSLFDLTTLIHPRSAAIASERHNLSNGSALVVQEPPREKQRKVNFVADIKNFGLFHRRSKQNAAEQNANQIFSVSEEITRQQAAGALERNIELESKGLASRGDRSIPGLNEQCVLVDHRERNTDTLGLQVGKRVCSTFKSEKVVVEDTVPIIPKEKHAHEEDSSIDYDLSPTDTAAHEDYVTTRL

| Structure (SMILES) | outcome [1] | outcome [2] | outcome [3] | outcome [4] | inhibition [5] | outcome [6] | outcome [7] | outcome [8] | outcome [9] | outcome [10] | outcome [11] | outcome [12] | outcome [13] | outcome [14] | outcome [15] | outcome [16] | inhibition [6] | inhibition [9] | inhibition [13] | activation [1] |
| --- | --- | --- | --- | --- | --- | --- | --- | --- | --- | --- | --- | --- | --- | --- | --- | --- | --- | --- | --- | --- |
| Cn1c(NCc2ccccc2O)nc2ccccc21 | inactive | inactive | inactive | inactive | 62% (active) | inactive | inactive | inactive | inactive | inactive | inactive | inactive | inactive | inactive | inactive | inactive | – | – | – | – |
| Cc1cccc(Cn2c(C(C)(C)C)cc3cccnc32)c1 | inactive | inactive | inactive | inactive | 95% (active) | – | inactive | inactive | – | inactive | inactive | inactive | – | inactive | inactive | inactive | 72% (active) | 59.5% (active) | 19.4% (active) | – |
| COc1ccc(Cl)cc1N/C(N)=N/c1nc(C)cc(C)n1 | inactive | inactive | inactive | inactive | 94% (active) | – | inactive | inactive | – | inactive | inactive | inactive | – | inactive | inactive | inactive | 53% (active) | 58% (active) | 15.3% (active) | – |
| Fc1ccccc1COc1ccc(Br)cc1CNCC1CCCO1 (stereo unspecified) | inactive | inactive | inactive | inactive | 91% (active) | – | inactive | inactive | – | inactive | inactive | inactive | – | inactive | inactive | inactive | 42% (active) | 39.5% (active) | 16.8% (active) | – |
| Cc1oc(-c2ccoc2)nc1CN(Cc1ccccc1)CC1CC1 | inactive | inactive | inactive | inactive | 95% (active) | inactive | inactive | inactive | inactive | inactive | inactive | inactive | inactive | inactive | inactive | inactive | – | – | – | – |
| CNC(=S)N1CCN(C(c2ccccc2)c2ccccc2)CC1 | – | inactive | inactive | inactive | 93% (active) | inactive | inactive | inactive | inactive | inactive | inactive | inactive | inactive | inactive | inactive | inactive | – | – | – | 223% (active) |
| S=C(Nc1ccccc1)Nc1cc(Cl)ccc1Oc1ccccc1 | inactive | inactive | inactive | inactive | 78% (active) | inactive | inactive | inactive | inactive | inactive | inactive | inactive | – | inactive | inactive | inactive | – | – | 40.2% (active) | – |
| COCCn1c(SCc2cccc([N+](=O)[O-])c2)nc2ccccc2c1=O | inactive | inactive | inactive | inactive | 94% (active) | – | inactive | inactive | inactive | inactive | inactive | inactive | – | inactive | inactive | inactive | 45% (active) | – | 20.4% (active) | – |
| Cn1c(-c2ccccc2)cnc1NCc1ccccc1 | inactive | inactive | inactive | inactive | 86% (active) | – | inactive | inactive | inactive | inactive | inactive | inactive | – | inactive | inactive | inactive | 44% (active) | – | 38.6% (active) | – |
| CC(C)CCN1CCN(Cc2ccsc2)CC1CCO (stereo unspecified) | inactive | inactive | inactive | inactive | 90% (active) | – | inactive | inactive | inactive | inactive | inactive | inactive | – | inactive | inactive | inactive | 45% (active) | – | 33.8% (active) | – |
| CC1Oc2ccccc2C=C1/C=N/Nc1ccc(C(=O)O)cc1 (stereo unspecified) | inactive | inactive | inactive | inactive | 82% (active) | – | inactive | inactive | inactive | inactive | inactive | inactive | – | inactive | inactive | inactive | 51% (active) | – | 38.1% (active) | – |
| Cc1nc2ccccc2n1Cc1ccc(Br)cc1 | inactive | inactive | inactive | inactive | 96% (active) | – | inactive | inactive | inactive | inactive | inactive | inactive | – | inactive | inactive | inactive | 74% (active) | – | 9.19% (active) | – |
| CCCCc1nc(SCCOC)c2c(=O)n(C)c(=O)n(C)c2n1 | inactive | inactive | inactive | inactive | 88% (active) | inactive | inactive | inactive | inactive | inactive | inactive | inactive | – | inactive | inactive | inactive | – | – | 12.3% (active) | – |
| O=C1COc2ccc(N3C(=O)C=CC3=O)cc2N1 | inactive | inactive | inactive | inactive | 88% (active) | inactive | inactive | inactive | inactive | inactive | inactive | inactive | – | inactive | inactive | inactive | – | – | 31.1% (active) | – |
| OCCNc1nc(NCc2ccccc2)c2ccccc2n1 | inactive | inactive | inactive | inactive | 96% (active) | – | inactive | inactive | inactive | inactive | inactive | inactive | – | inactive | inactive | inactive | 61% (active) | – | 21.4% (active) | – |
| Fc1cccc(Nc2c3c(nc4ccccc24)CCC3)c1 | inactive | inactive | inactive | inactive | 96% (active) | inactive | inactive | inactive | inactive | inactive | inactive | inactive | – | inactive | inactive | inactive | – | – | 14.9% (active) | – |
